Source: PubChem
An excerpt weighted towards active compounds, which were near 7.9% of everything screened.
HCV inhibitor = HCV inhibition | Potency, µM (titrated, usually from 41.8 µM), without a hit: at the top dose activity change, negative = inhibition, hits mostly inhibitors | AID 651820 | Huh7.5.1 HCVcc-Cre infection, luciferase reporter, 44 h | 340,000 tested, 3.4% active; active = well fitted inhibition curve with a large enough effect; inconclusive = small, poorly fitted or top-dose-only effect, or another doubt; inactive = no such curve, though single readings can be large or run the other way; note: potency is the fitted concentration of half-maximal effect
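After 44 h co-culture of compound, cells and HCVcc-Cre (~0.5 moi), substrate is added for 15 min at room temperature and luciferase measured over 15 sec. Cells were seeded at 1,000/well and pre-cultured 4 h.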
Lassa entry inh = inhibitors of Lassa virus binding or cell entry; 300,000 tested, 1.2% active; Lassa virus pseudotype entry inhibition, cell reporter; Potency, µM (titrated, usually from 37.9 µM), without a hit: top-dose activity change, negative = inhibition, usual class: inhibitors; calls by dose curve; tested in HEK293 cells; note: potency is the fitted concentration of half-maximal effect; nearly all actives have a fitted effect of over 50% in size
HCMV antiviral = inhibitors of human cytomegalovirus; activity change, negative = inhibition, % at 57.5 µM; HFF cells, HCMV-luciferase reporter, 72 h; hits give low values; AID 1259415; 410,000 tested, 4.5% active; in the data active = activity change below about -60%; inconclusive = no clear call, values can overlap the other calls; inactive = above about -39%
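Luciferase read-out from HCMV-luciferase-infected HFFs (MOI 1 PFU/cell) 72 h post infection at 37C; compounds added after 16 h cell attachment; activity normalized between buffer-only basal and Salinomycin (10uM) inhibitor controls.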
MARV entry inh = inhibitors of Marburg virus binding or cell entry; Marburg virus pseudotyped entry inhibition, cell reporter; 300,000 tested, 1.8% active; Potency, µM (titrated, usually from 37.8 µM), for the others: at the top dose activity change, negative = inhibition, usual class: inhibitors; AID 540276; calls by dose curve; tested in HEK293 cells; note: potency is the fitted concentration of half-maximal effect
FMDV inh = foot and mouth disease virus antiviral activity | FMDV antiviral cell-based qHTS | Potency, µM (titrated, usually from 57.9 µM), for the others: at the top dose activity change, negative = inhibition, hits mostly inhibitors | 410,000 tested, 1.2% active | AID 1159524; calls by dose curve; tested in HEK293T cells; note: read-out not given here; potency is the fitted concentration of half-maximal effect; nearly all actives have a fitted effect of over 45% in size
An asterisk follows results filed as active; ? = inconclusive; . = no result shown; + = active, no number; ! = repeats disagree; [ ] = dose if it differs, or a comment. % is set by controls: 0 for no effect and ±100 for the full control effect.

SMILES	HCV inhibitor	Lassa entry inh	HCMV antiviral	MARV entry inh	FMDV inh
O=C(O)c1cccc(NC(=S)N/N=C/c2ccccc2OCc2cccc(Br)c2)c1	?	3%	-7	-10%	8%
CCOC(=O)C1CCCN(CCC(=O)Nc2ccc(C)c(C)c2)C1 (stereo not given)	-18%	-3%	-39	?	0%
COc1ccc(Cl)cc1NC(=O)Cn1cc(C(=O)c2ccncc2)c(=O)c2cc(C)ccc21	.	-1%[46.1 µM]	22	.	-13%
COc1cccc(Nc2nc(-c3ccccc3)nc3ccccc23)c1	10µM*	?	-12	?	-23%
COCCn1c(C)cc(C(=O)COC(=O)CNC(=O)c2ccccc2)c1C	8%	-18%	-35	-7%[46.1 µM]	25µM*
CN1CCN(c2ncc3nc(-c4cccs4)c(=O)n(C[C@H]4CCCO4)c3n2)CC1	.	.	.	.	-18%
CCOC(=O)c1c(C)[nH]c(C)c1S(=O)(=O)NCCN1CCN(c2cc(Cl)ccc2C)CC1	-19%	.	-72*	.	7%
NC(=S)N/N=C/c1c(O)ccc2ccccc12	?	.	?	.	2%
CC1(C)Cc2c(c(-c3ccco3)nc3sc4c(NCCO)ncnc4c23)CO1	13µM*	.	-75*	.	-29%
CC(=O)c1ccccc1OCC(O)Cn1c(CO)nc2ccccc21 (stereo not given)	.	15%[46.1 µM]	3	5%[46.1 µM]	-2%
CCN(CC)S(=O)(=O)c1cc(C(=O)Nc2nncs2)c(Cl)cc1Cl	10µM*	7%	-5	4%	-24%
COCCn1c(SCC(=O)Nc2ccc(F)c(Cl)c2)nc2c(oc3ccccc32)c1=O	.	.	-80*	12%[46.1 µM]	-2%
CCOc1ccc(CNC(=O)c2ccc(Sc3ccc(Cl)cc3)c(NC(C)=O)c2)cc1OC	13µM*	?	2	?	?
Cc1ccc(Cl)cc1N1CCN(c2ncnc3c2nc2n3CCCC2)CC1	.	?	-17	.	28µM*
CC(=O)c1ccc(N2CCN(C(=O)c3nn(Cc4ccccc4)c(=O)c4ccccc34)CC2)cc1	?	10µM*	5	?	-4%
CC(C)(C)CC(C)(C)c1ccc(OCCOCC[N+](C)(C)Cc2ccccc2)cc1	?	.	-94*	.	?
CC1(C(=O)NS(=O)(=O)c2ccccc2Cl)CCN1C(=O)c1cccc2ccccc12 (stereo not given)	.	.	15	.	-5%
COc1cccc(C(=O)N(c2ccc(OC)cc2OC)C2C=CS(=O)(=O)C2)c1 (stereo not given)	-1%	-6%	5	4%	.
CCCOC(=O)c1c(C)oc2c1cc(NS(=O)(=O)c1ccc(OCC)cc1)c1ccccc12	.	?	-96*	?	7%
COc1ccccc1/C=C/C(=O)Nc1ccc(S(=O)(=O)Nc2cc(C)on2)cc1	13%	14%	?	12%	-21%
Cc1cccc(Oc2ccc(S(=O)(=O)N3CCCCC3)cc2N)c1	13µM*	?	-34	-30%	?
Cc1noc(C)c1C(=O)N(C)C[C@@H]1OCc2ccccc2-c2c(n(C)c3ccccc23)C(=O)N([C@H](C)CO)C[C@H]1C	.	.	21	.	0%
CC(=O)Nc1ccc(CNc2nc3cc(-c4ccc(F)cc4)sc3c(=O)n2C)cc1	.	.	?	.	-6%
COc1ccccc1C(=O)NCCC(=O)NCc1ccncc1	7%	7%	-6	?	0%
COCCNc1cc(-c2ccccc2C)ncn1	.	.	.	.	2%
SMILES	HCV inhibitor	Lassa entry inh	HCMV antiviral	MARV entry inh	FMDV inh
CCOC(=O)c1sc(Nc2ccccc2Cl)nc1C	?	.	64	.	52%
NC(=O)c1nn(CC(=O)Nc2cccc(S(=O)(=O)N3CCCC3)c2)c(=O)c2ccccc12	11µM*	.	0	.	0%
COc1ccc(C(=O)C(C)[n+]2ccc(C)c3ccccc32)cc1[N+](=O)[O-] (stereo not given)	-21%	.	-86*	.	-20%
COc1cccc(/C=N/Nc2ncnc(Cl)c2N)c1O	5.6µM*	3.7µM*	-97*	2.5µM*	-10%
CCOC(=O)CN1C(=O)NC(c2ccc(Br)cc2)C(C(=O)OC)=C1C (stereo not given)	.	.	.	-10%[14.2 µM]	.
N=c1n(CC(=O)c2ccc([N+](=O)[O-])cc2)c2ccccc2n1Cc1ccccc1	?	?	-83*	?	-15%
Cc1oc(-c2cccc(NC(=O)c3ccccn3)c2)nc1CNC(=O)c1ccc(C(F)(F)F)cc1	.	.	.	.	41%
COCCn1c(SCC(=O)Nc2ccccc2OC)nc2c(oc3ccccc32)c1=O	?	.	-63*	.	?
CCOC(=O)c1cnc(SC)nc1Oc1cccc(NS(=O)(=O)c2ccccc2)c1	10µM*	15%	5	15%	15%
CCCCN(c1ccccc1)c1ncnc(N)c1[N+](=O)[O-]	-11%	11%	-102*	-14%	-19%
CC1CC(C)(C)CC2(C1)NC(=O)N(CC(=O)N1CCN(Cc3ccc(C#N)cc3)CC1)C2=O (stereo not given)	1.4µM*	?	-84*	?	?
Cc1cc(OCCCSc2nc(-c3ccc(C(C)(C)C)cc3)nc3cc(=O)[nH]n23)ccc1Cl	.	-8%[46.1 µM]	-64*	.	-16%
CC(=O)Nc1ccc(CCNC(=O)c2ccc3ccccc3c2O)cc1	?	1µM*	-36	?	3%
O=S(=O)(NCC1CCCO1)c1ccc(-c2ccc(Cl)cc2)cc1 (stereo not given)	?	?	-60*	?	37%
Cc1ncc([N+](=O)[O-])n1CCO	12%	9%	-2	13%	-7%
CCOc1ccc(S(=O)(=O)n2cnc3cc(C)c(C)cc32)cc1	10µM*	?	-86*	21µM*	?
CC(=O)c1ccc(NC(=O)CCn2nc(C)c(S(=O)(=O)N3CCC(C)CC3)c2C)cc1	.	8%[46.1 µM]	14	.	-22%
O=C(O)CCc1ccc(-c2ccc(F)cc2)n1CC(=O)O	-6%	14%	-29	0%	-13%
N#Cc1c(C(F)(F)F)cc(-c2cccs2)nc1SCC(=O)Nc1cccc(Cl)c1	.	4%[46.1 µM]	-22	20%[46.1 µM]	1%
CCOC(=O)c1cc(-c2ccccc2)n(CC(=O)Nc2ccc(OC)cc2OC)c1C	.	-18%[46.1 µM]	0	.	-12%
Cc1ccccc1CN1C(=O)CS/C1=N/N=C/c1ccco1	?	10µM*	9	11%[46.1 µM]	-15%
COc1cc(CNn2nnnc2N)cc(Br)c1OCC(=O)NC(C)(C)C	0%	4%	-3	-3%	0%
Cc1ccc(NC(=O)C2CCN(C(=O)c3ccco3)CC2)cc1C	8%	?	24	7%[46.1 µM]	9%
CCn1cc(S(=O)(=O)c2ccc(C)cc2C)c(=O)c2cc(F)c(N3CCCCC3)cc21	.	-10%[46.1 µM]	-11	.	-15%
